{"source": "PubChem BioAssay (Tox21)", "note": "“And” between values parts separate entries of the source, which are not always exact repeats. Equal entries are not always repeated. Results filed as inconclusive are left out. Unmarked numbers belong to inactive results. The source made the active and inactive calls. Unless noted, the call rests on the fitted dose curve; in most records, active means well fitted cell-killing curve with a large enough effect in the repeat runs (not every such curve was filed as active); inconclusive means weak or mixed curves, or effect the other way; inactive means no such curve, though single readings can be large or run the other way. On the % scale 0 is the no-effect control and ±100 the full control effect; potency means the concentration at half of the fitted maximal effect.", "data": [{"target": "Nuclear receptor subfamily 1 group I member 3 (Homo sapiens) (UniProt Q14994)", "sequence (Q14994 whole entry, looked up)": "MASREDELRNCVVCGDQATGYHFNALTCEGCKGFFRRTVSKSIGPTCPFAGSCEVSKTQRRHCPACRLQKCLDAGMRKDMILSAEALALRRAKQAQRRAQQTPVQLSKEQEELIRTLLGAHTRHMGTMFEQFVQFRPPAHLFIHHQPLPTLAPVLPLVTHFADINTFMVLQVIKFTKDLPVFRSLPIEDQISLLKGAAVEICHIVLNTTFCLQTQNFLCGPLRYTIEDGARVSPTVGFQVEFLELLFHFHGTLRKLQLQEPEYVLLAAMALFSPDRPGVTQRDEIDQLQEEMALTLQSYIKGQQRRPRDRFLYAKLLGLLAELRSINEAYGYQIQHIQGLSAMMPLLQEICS", "assay": "qHTS assay to identify small molecule agonists of the constitutive androstane receptor (CAR) signaling pathway (AID 1224839; active means well fitted activation curve with a large enough effect in the repeat runs; further: nearly all actives have a fitted effect of over 15% in size;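 on activation: HepG2 cells stably carrying human CAR and a CYP2B6 luciferase reporter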)", "details": "HepG2 hCAR CYP2B6-luciferase, agonist mode, 24 h; series mostly up to 92.4 µM; activation: at the top concentration", "how_it_was_run": "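Readout: firefly luciferase luminescence via ONE-Glo. System: HepG2 double-stable for hCAR and CYP2B6-2.2kb. Conditions: 15-point compound titration, PK11195 at 0.75 uM final, 24 h incubation.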", "values": [{"smiles": "CC#C[C@]1(O)CC[C@H]2[C@@H]3C[C@H](C)C4=CC(=O)CC[C@]4(C)[C@H]3CC[C@@]21C", "activation": "-0.0915% [at 42.5 µM]"}, {"smiles": "CN1C2CCC(C)(C)C1CC(OC(=O)C(O)(c1cccs1)c1cccs1)C2", "note": "(configuration not stated)", "activation": "-3.31% [at 42.5 µM]"}, {"smiles": "C[C@]12CC[C@H]3[C@@H](CCC4=CC(=O)CC[C@@H]43)[C@@H]1CC[C@@H]2OC(=O)CCc1ccco1", "activation": "0.758% [at 42.5 µM]"}, {"smiles": "[O]=[Cr][O][Cr]=[O]", "activation": "-0.173%"}, {"smiles": "Oc1cccc(Cl)c1Cl", "activation": "2.22%"}, {"smiles": "CNC(=O)CSP(=O)(OC)OC", "activation": "-1.53%"}, {"smiles": "CCNS(=O)(=O)C(F)(F)C(F)(F)C(F)(F)C(F)(F)C(F)(F)C(F)(F)C(F)(F)C(F)(F)F", "activation": "0.229%"}, {"smiles": "CN1C(=O)[C@@H](NC(=O)c2cc3ccccc3[nH]2)N=C(c2ccccc2)c2ccccc21", "activation": "4.07% [at 42.5 µM]"}, {"smiles": "ClSC(Cl)(Cl)Cl", "activation": "-0.0266%"}, {"smiles": "COc1ccc2c3c1O[C@H]1[C@H](O)CC[C@H]4[C@@H](C2)N(C)CC[C@@]341", "activation": "-2.33%"}, {"smiles": "CC(Cl)CCl", "note": "(configuration not stated)", "activation": "0.0335%"}, {"smiles": "Cc1ccn2nc(S(=O)(=O)Nc3c(F)cccc3F)nc2n1", "activation": "-4.27%"}, {"smiles": "C[C@H]1[C@H](c2ccc(Cl)cc2)SC(=O)N1C(=O)NC1CCCCC1", "Potency": "54.5 µM (active)"}, {"smiles": "Oc1ccc([C@H]2CNCc3c2ccc(O)c3O)cc1O", "activation": "-2.72% [at 42.5 µM]"}, {"smiles": "[Cl][Hg][c]1ccccc1", "activation": "-26.2%"}, {"smiles": "O=C(N[C@H]1N=C(c2ccccc2F)c2cccc3c2N(CC3)C1=O)c1cc2ccccc2[nH]1", "activation": "-5.13% [at 42.5 µM]"}, {"smiles": "CC1(C)C(C=C(Cl)Cl)C1C(=O)OC(C#N)c1ccc(F)c(Oc2ccccc2)c1", "note": "(configuration not stated)", "activation": "11.8%"}, {"smiles": "O=Cc1ccccc1", "activation": "-1.06%"}, {"smiles": "CC(C)c1c(CN(C)C(C)Cc2ccccc2)n(C)n(-c2ccccc2)c1=O", "note": "(configuration not stated)", "Potency": "13.3 µM (active)"}, {"smiles": "O=C(N[C@@H]1N=C(c2ccccc2F)c2cccc3c2N(CC3)C1=O)c1cc2ccccc2[nH]1", "Potency": "2.98 µM (active)"}, {"smiles": "O=C1C2(Cl)C3(Cl)C4(Cl)C(Cl)(Cl)C5(Cl)C3(Cl)C1(Cl)C5(Cl)C24Cl", "note": "(configuration not stated)", "Potency": "inactive"}, {"smiles": "Nc1ccccc1-c1ccccc1", "activation": "1.52%"}, {"smiles": "C[C@]12C/C(=C/O)C(=O)C[C@@H]1CC[C@@H]1[C@@H]2CC[C@@]2(C)[C@H]1CC[C@]2(C)O", "Potency": "inactive"}, {"smiles": "C=CC(=O)[O][Sn]([CH2]CCC)([CH2]CCC)[CH2]CCC", "activation": "-24.2%"}, {"smiles": "Brc1cccc(-c2ccccc2)c1", "activation": "4.21%"}, {"smiles": "O=[N+]([O-])c1ccc(Cl)c(Cl)c1Cl", "activation": "5.34%"}]}, {"test_system": "not listed separately", "assay": "qHTS assay to identify small molecule antagonists of the estrogen related receptor signaling pathway with the pleiotropic PPARgamma coactivator (PGC) from Tox21 10K library - cell viability counter screen (AID 1224840); further: nearly all actives have a fitted effect of over 40% in size", "details": "PGC/ERR reporter cells viability, CellTiter-Fluor, 17.5 h; series mostly up to 92.4 µM; viability change, negative = cytotoxic: at the top concentration", "how_it_was_run": "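Multiplexed viability counter screen in the PGC/ERR cell line: cells treated with DMSO-dissolved compounds for 17.5 hours at 37 C, then viability measured as CellTiter-Fluor fluorescence.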", "values": [{"smiles": "CC#C[C@]1(O)CC[C@H]2[C@@H]3C[C@H](C)C4=CC(=O)CC[C@]4(C)[C@H]3CC[C@@]21C", "viability change, negative = cytotoxic": "-18.2% [at 42.5 µM]"}, {"smiles": "CN", "viability change, negative = cytotoxic": "5.84%"}, {"smiles": "BrCCCBr", "viability change, negative = cytotoxic": "2.45%"}, {"smiles": "CC(C)C(Nc1ccc(C(F)(F)F)cc1Cl)C(=O)OC(C#N)c1cccc(Oc2ccccc2)c1", "note": "(configuration not stated)", "viability change, negative = cytotoxic": "2.82%"}, {"smiles": "CN1C2CCC(C)(C)C1CC(OC(=O)C(O)(c1cccs1)c1cccs1)C2", "note": "(configuration not stated)", "viability change, negative = cytotoxic": "-8.82% [at 42.5 µM]"}, {"smiles": "C[C@]12CC[C@H]3[C@@H](CCC4=CC(=O)CC[C@@H]43)[C@@H]1CC[C@@H]2OC(=O)CCc1ccco1", "viability change, negative = cytotoxic": "17.5% [at 42.5 µM]"}, {"smiles": "[O]=[Cr][O][Cr]=[O]", "viability change, negative = cytotoxic": "2.75%"}, {"smiles": "Oc1cccc(Cl)c1Cl", "viability change, negative = cytotoxic": "4.39%"}, {"smiles": "CNC(=O)CSP(=O)(OC)OC", "viability change, negative = cytotoxic": "-0.239%"}, {"smiles": "CCNS(=O)(=O)C(F)(F)C(F)(F)C(F)(F)C(F)(F)C(F)(F)C(F)(F)C(F)(F)C(F)(F)F", "viability change, negative = cytotoxic": "-11.9%"}, {"smiles": "CN1C(=O)[C@@H](NC(=O)c2cc3ccccc3[nH]2)N=C(c2ccccc2)c2ccccc21", "viability change, negative = cytotoxic": "-18.1% [at 42.5 µM]"}, {"smiles": "ClSC(Cl)(Cl)Cl", "viability change, negative = cytotoxic": "4.68%"}, {"smiles": "CCCCCCCCCCCCCCn1cc[n+](C)c1", "Potency": "27.4 µM (active) and 30.3 µM (active)"}, {"smiles": "COc1ccc2c3c1O[C@H]1[C@H](O)CC[C@H]4[C@@H](C2)N(C)CC[C@@]341", "viability change, negative = cytotoxic": "5.88%"}, {"smiles": "CC(Cl)CCl", "note": "(configuration not stated)", "viability change, negative = cytotoxic": "0.158%"}, {"smiles": "Cc1ccn2nc(S(=O)(=O)Nc3c(F)cccc3F)nc2n1", "viability change, negative = cytotoxic": "2.99%"}, {"smiles": "C[C@H]1[C@H](c2ccc(Cl)cc2)SC(=O)N1C(=O)NC1CCCCC1", "viability change, negative = cytotoxic": "-15.6%"}, {"smiles": "CC(C)=CCN1CC[C@@]2(C)c3cc(O)ccc3C[C@@H]1[C@@H]2C", "viability change, negative = cytotoxic": "-18.9%"}, {"smiles": "Oc1ccc([C@H]2CNCc3c2ccc(O)c3O)cc1O", "viability change, negative = cytotoxic": "-10.4% [at 42.5 µM]"}, {"smiles": "[Cl][Hg][c]1ccccc1", "Potency": "2.43 µM (active)"}, {"smiles": "O=C(N[C@H]1N=C(c2ccccc2F)c2cccc3c2N(CC3)C1=O)c1cc2ccccc2[nH]1", "viability change, negative = cytotoxic": "-15.2% [at 42.5 µM]"}, {"smiles": "CC1(C)C(C=C(Cl)Cl)C1C(=O)OC(C#N)c1ccc(F)c(Oc2ccccc2)c1", "note": "(configuration not stated)", "viability change, negative = cytotoxic": "1.67%"}, {"smiles": "COC(=O)c1ccccc1S(=O)(=O)NC(=O)Nc1nc(C)nc(OC)n1", "viability change, negative = cytotoxic": "3.64%"}, {"smiles": "O=Cc1ccccc1", "viability change, negative = cytotoxic": "6.37%"}, {"smiles": "CC(C)c1c(CN(C)C(C)Cc2ccccc2)n(C)n(-c2ccccc2)c1=O", "note": "(configuration not stated)", "viability change, negative = cytotoxic": "-13.9% [at 42.5 µM]"}, {"smiles": "O=C(Nc1ccc(F)cc1F)c1cccnc1Oc1cccc(C(F)(F)F)c1", "viability change, negative = cytotoxic": "1.84%"}, {"smiles": "O=C(N[C@@H]1N=C(c2ccccc2F)c2cccc3c2N(CC3)C1=O)c1cc2ccccc2[nH]1", "viability change, negative = cytotoxic": "-21.1% [at 42.5 µM]"}, {"smiles": "O=C1C2(Cl)C3(Cl)C4(Cl)C(Cl)(Cl)C5(Cl)C3(Cl)C1(Cl)C5(Cl)C24Cl", "note": "(configuration not stated)", "Potency": "47.8 µM (active) and 58.5 µM (active)"}, {"smiles": "Nc1ccccc1-c1ccccc1", "viability change, negative = cytotoxic": "-15.8%"}, {"smiles": "CN1[C@@H]2CC[C@H]1CC(O)C2", "note": "(some centres not stated)", "viability change, negative = cytotoxic": "5.22%"}, {"smiles": "C[C@]12C/C(=C/O)C(=O)C[C@@H]1CC[C@@H]1[C@@H]2CC[C@@]2(C)[C@H]1CC[C@]2(C)O", "viability change, negative = cytotoxic": "-18.8% [at 42.5 µM]"}, {"smiles": "C=CC(=O)[O][Sn]([CH2]CCC)([CH2]CCC)[CH2]CCC", "Potency": "1.72 µM (active)"}, {"smiles": "FC(F)C(F)(F)OCC(Cn1cncn1)c1ccc(Cl)cc1Cl", "note": "(configuration not stated)", "Potency": "60.8 µM (active)"}, {"smiles": "ClC(Cl)C(Cl)(Cl)Cl", "viability change, negative = cytotoxic": "-1.65%"}, {"smiles": "Brc1cccc(-c2ccccc2)c1", "viability change, negative = cytotoxic": "6.05%"}, {"smiles": "O=[N+]([O-])c1ccc(Cl)c(Cl)c1Cl", "viability change, negative = cytotoxic": "-5.75%"}]}]}
